VACV Venus inh: qHTS for Stage-Specific Inhibitors of Vaccinia Orthopoxvirus: Venus Reporter Primary qHTS; Potency, µM (highest dose often 36.5 µM), inactives show top-dose activity change, negative = inhibition, hits mostly inhibitors; actives 0.46% (n = 330,000); Vaccinia virus Venus reporter expression, fluorescence; AID 720580, 2013; calls by dose curve; tested in A549 cells; note: nearly all actives have a fitted effect of over 30% in size
HCV inh: qHTS Assay for Inhibitors of Hepatitis C Virus (HCV). Huh7.5.1 HCVcc-Cre infection, luciferase reporter, 44 h. actives 3.4% (n = 340,000). Potency, µM (highest dose often 41.8 µM), for inactives: at the highest dose activity change, negative = inhibition, hits mostly inhibitors; active = well fitted inhibition curve with a large enough effect; inconclusive = small, poorly fitted or top-dose-only effect, or another doubt; inactive = no such curve, though single readings can be large or run the other way
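Antiviral activity was scored by luciferase reporter output from cells infected with HCVcc-Cre (~0.5 moi) in presence of compound, 44 h infection period, cells seeded 1,000/well 4 h prior.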
FMDV antiviral: High Throughput Screening for Foot and Mouth Disease Virus Antivirals. AID 1159524, 2015. Potency, µM (titrated, usually from 57.9 µM), inactives show at the top dose activity change, negative = inhibition, hits mostly inhibitors. actives 1.2% (n = 410,000). FMDV antiviral cell-based qHTS; calls by dose curve; tested in HEK293T cells; note: read-out not given here; nearly all actives have a fitted effect of over 45% in size
MARV entry inh: qHTS for inhibitors of binding or entry into cells for Marburg Virus; Marburg virus pseudotyped entry inhibition, cell reporter; Potency, µM (top dose mostly 37.8 µM), for inactives: at the top dose activity change, negative = inhibition, actives largely listed as inhibitors; actives 1.8% (n = 300,000); AID 540276, 2011; calls by dose curve; tested in HEK293 cells
LASV entry inh: qHTS for Inhibitors of binding or entry into cells for Lassa Virus. Potency, µM (series often up to 37.9 µM), for inactives: top-dose activity change, negative = inhibition, actives largely listed as inhibitors. actives 1.2% (n = 300,000). Lassa virus pseudotype entry inhibition, cell reporter; calls by dose curve; tested in HEK293 cells; note: nearly all actives have a fitted effect of over 50% in size
VACV mCherry inh: qHTS for Stage-Specific Inhibitors of Vaccinia Orthopoxvirus: mCherry Reporter Primary qHTS; Vaccinia virus mCherry reporter infection, fluorescence; Potency, µM (titrated, usually from 36.5 µM), for the others: at the top dose activity change, negative = inhibition, most hits filed as inhibitors; actives 0.63% (n = 310,000); calls by dose curve; tested in A549 cells; note: nearly all actives have a fitted effect of over 35% in size
Numbers without * were called inactive; i = inactive; ? = inconclusive; / = no result given; ! = not active in a repeat; [ ] = another dose, or the depositor's remark. A selection: hits, their analogues and other compounds. The true share with any hit is near 5.3%. % is set by controls: 0 for no effect and ±100 for the full control effect; potency is the fitted concentration of half-maximal effect.

SMILES	VACV Venus inh	HCV inh	FMDV antiviral	MARV entry inh	LASV entry inh	VACV mCherry inh
CCc1noc(C)c1C(=O)Oc1ccc(N(C)S(=O)(=O)c2ccccc2)cc1	-15.2%	?	17.8µM*	?	?	-20.9%
CCOC(=O)c1sc(Nc2nc3cc4c(cc3s2)OCO4)cc1C	-19.1%	?	-20.8%	-9.8%	-6.1%	i
O=S1CCCS[C@@H]1c1cccnc1 (stereo not given in full)	/	/	/	-7.6%	/	/
COc1cc2ccccc2cc1C(=O)Nc1ccc(N2CCN(C(=O)C(C)C)CC2)cc1	/	10µM*	?	/	/	/
COc1ccc(N2CCN(C(=O)c3cnn(-c4ccc(OC)cc4)c3C3CCN(C(=O)OC(C)(C)C)CC3)CC2)cc1	-5.0%	/	2.9%	/	?	-13.6%
CCOC(=O)[C@]12Cc3cc(C)ccc3[C@H]1N(Cc1ccccc1)C(=O)c1cc(OC)ccc12	?	/	?	/	/	-28.2%
CCOC(=O)c1c(NC(=O)c2ccc(S(=O)(=O)N3CCC(C)CC3)cc2)sc2c1CCN(C)C2	?	/	-17.8%	/	0.3%[46.1 µM]	-17.2%
CC(C)Oc1cccc(C(=O)C2CCCN(C(=O)c3cc(C(F)(F)F)[nH]n3)C2)c1 (stereo not given)	-18.7%	?	-7.2%	-20.2%[46.1 µM]	12.6µM*	-21.6%
Cn1cc(CNCc2cn[nH]c2-c2ccc(F)cc2)c(-c2ccc3c(c2)OCCO3)n1	/	1.9%	-2.2%	/	/	/
COc1ccc(CN2C(=O)C(CC(=O)NC3CCCCC3)CC(C(=O)N(C)C)=C2C)cc1 (stereo not given)	-19.9%	/	-10.7%	/	/	-12.1%
Cc1cc2nc(-c3ccc(SCC(=O)Nc4ccc(S(=O)(=O)NC5CC5)cc4)nc3)[nH]c2cc1C	-21.4%	?	-2.8%	4.47µM*	?	-26.6%
CCOC(=O)[C@]12Cc3cc(OC)ccc3[C@H]1N(CC(=O)OC)C(=O)c1cc(OC)ccc12	0.1%	/	14.1µM*	/	/	13.3%
CCOCCn1c(CN2CCN(c3cccc(Cl)c3)CC2)nc2c1c(=O)n(C)c(=O)n2C	-12.4%	15.8µM*	?	/	/	-13.9%
CCCOC(=O)Nc1nc(-c2ccc(C)cc2)c(C)s1	-6.6%	-15.8%	20.4%	0.3%[46.1 µM]	11.2µM*	i
Cc1ccc(-n2nc(C)c3c2C(Br)C(C)(C)CC3=O)nc1 (stereo not given)	-26.1%	11.9%	3.7%	/	/	i
O=C(CSc1nc2scc(-c3ccco3)c2c(=O)n1-c1ccccc1)N1CCOCC1	/	-5.2%	-21.2%	?	4.11µM*	/
COc1cccc(Cn2cnc3c(NS(=O)(=O)c4ccc(Cl)cc4Cl)c(C)c(C)cc32)c1	/	?	?	?	1.6%	/
COc1cc(/C=C(\C#N)C(=O)c2ccc(O)c(O)c2)cc(I)c1O	58.2%	4.0%	-22.3%	-23.0%	/	-13.9%
COc1ccc(NC(=O)COc2ccccc2C)cc1S(=O)(=O)N1CCCCC1	-23.8%	8.91µM*	?	?	?	-16.8%
CC(C)OC(=O)c1cc(NC(=S)Nc2ccc([N+](=O)[O-])cc2)cc(C(=O)OC(C)C)c1	-17.2%	?	?	14.1µM*	?	-8.5%
CCN1CCN(c2ccc(S(=O)(=O)N3CCOCC3)cc2NC(=O)/C=C/c2ccc(C)cc2)CC1	-14.7%	-21.1%	-20.0%	?	-24.4%	-27.8%
COCCn1c(SCc2nc3scc(-c4ccc(Cl)cc4)c3c(=O)[nH]2)nnc1-c1cccc(C)c1	?	?	39.8µM*	?	-25.3%	?
CC(=O)Nc1ccccc1-c1nc(CNC(=O)c2ccc(F)c(F)c2)c(C)o1	-1.4%	/	-7.9%	/	/	i
Cn1c(=O)[nH]c(=O)c2c1nc(SCC(=O)Nc1ccccc1)n2Cc1ccccc1	-8.7%	11.2µM*	-15.0%	/	/	i
COc1ccc(C(=O)Nc2ccc(N3CCN(C(=O)c4ccccc4C)CC3)cc2)cc1	-17.7%	11.2µM*	?	-20.8%	-23.6%	i
SMILES	VACV Venus inh	HCV inh	FMDV antiviral	MARV entry inh	LASV entry inh	VACV mCherry inh
N#Cc1c(-c2ccccc2)no[n+]1[O-]	/	/	/	11.2µM*	/	/
Cc1ccc(-c2nnc(N3CCN(C(=O)CN4CCOCC4)CC3)c3ccccc23)cc1	/	10µM*!	-2.4%	-10.3%	-11.5%	/
CC(=O)N1CCN(C(=O)c2sc3ncnc(NCC4CCCO4)c3c2C)CC1 (stereo not given)	0.0%	/	-10.2%	/	/	i
CCOC(=O)NN=C1C[C@@H](O)[C@@H](O)[C@@H]2[C@H]3C(=O)N(CC)C(=O)[C@@H]3CC[C@@H]12	/	/	/	7.5%[14.2 µM]	?	/
CCC1CN2CCc3cc(OC)c(OC)cc3C2CC1CC1NCCc2c1[nH]c1ccc(O)cc21 (stereo not given)	5.62µM*	?	?	0.224µM*	0.501µM*	?
NC[C@@H]1CC[C@@H](N)[C@@H](O[C@H]2[C@H](O)[C@@H](O[C@H]3O[C@H](CO)[C@@H](O)[C@H](N)[C@H]3O)[C@H](N)C[C@@H]2N)O1	-8.3%	/	2.2%	/	/	-5.4%
O=C(NC1CCN(Cc2ccccc2)CC1)c1ccccc1OCc1ccccc1	/	25.1µM*	?	/	/	/
O=C1Nc2cc(C(=O)NCCN3CCCCCC3)ccc2S/C1=C/c1ccccc1F	12.6µM*	/	-20.7%	/	/	?
Cc1ccc(NC(=S)NCc2ccccc2)cc1[N+](=O)[O-]	-22.8%	-23.4%	19.0%	7.08µM*	15.8µM*	?
COC(=O)NC(c1ccccc1)C(C(=O)OC)C(=O)OC (stereo not given)	/	/	/	28.2%[14.2 µM]	/	/
CC(C)n1c(SCC(=O)Nc2nc3ccccc3s2)nc2c1c(=O)n(C)c(=O)n2C	-12.4%	?	22.4µM*	?	-20.4%	-23.3%
Cc1ccc(C)n1-c1nn(S(=O)(=O)c2ccccc2)c2cccc(F)c12	5.5%	-1.0%	-24.4%	?	-8.9%[46.1 µM]	-10.0%
CC(=O)OC[C@H]1O[C@H](C#Cc2ccccc2)C=C[C@H]1O	/	/	/	-3.2%[14.2 µM]	/	/
N/C(=N\OC(=O)c1ccc(Cl)cc1Cl)c1ccccc1	/	?	-70.6%	?	8.2µM*	/
C=Nc1ccc(/C=C/c2ccnc3ccccc23)cc1	-25.7%	/	/	/	/	-22.5%
COC(=O)c1ccccc1-c1cc(C)cc2c1OC(CNC(=O)c1cc(C)n(C)n1)C2 (stereo not given)	-10.2%	/	20.3%	/	/	i
CC1O[C@@H](O[C@@H]2C(O)C[C@H](O[C@@H]3C(O)C[C@@H](OC4CC[C@@]5(C)C6CC[C@]7(C)C(C8=CC(=O)OC8)CC[C@@]7(O)C6CC[C@@H]5C4)OC3C)OC2C)CC(O)[C@H]1O (stereo not given in full)	0.282µM*	/	0.0%	/	/	?
CC[C@]12c3[nH]c4ccccc4c3CCN1C(=O)C(CC(=O)NCc1ccco1)C[C@@H]2C(=O)N1CCN(C(=O)c2ccco2)CC1 (stereo not given in full)	0.0%	5.2%	-14.6%	/	/	i
Cc1ccccc1-c1cccc(CN2CCc3nnc(C(C)NC(=O)c4cccnc4)n3CC2)c1 (stereo not given)	-10.9%	/	-5.5%	/	/	-19.3%
COc1cccc(OCCSc2nnc3sc4ccccc4n23)c1	-5.7%	-3.0%	-8.6%	-0.7%	?	/
CN(C(=O)c1ccc(NC(=O)Cc2ccc(NC(=O)C3CCCN(C(=O)CCc4ccccc4)C3)cc2)cc1)C1CC1 (stereo not given)	?	14.1µM*	?	/	/	?
COc1ccc(C(=O)c2ccc(OC)c(OC)c2OC)cc1	-26.1%	?	4.1%	?	-25.9%	-6.4%

Source: PubChem BioAssay
